The full data set covers some 7,900 targets. This sample favours those with a hit. About 0.6% of all pairs of compound and target were hits.
Experiments:
Assay in all cases: log2 fold change, soluble protein after heating vs DMSO (PISA); higher = thermal stabilisation; K562 cells, 10 uM, 30 min; active = over 0.2 and 3.5 SD of the protein, either way, in both replicates (recomputed)
ZC3H8 = ZC3H8 (UniProt Q8N5P1)
Outline: (§1)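 K562 cells (2×10^6 cells/mL) were treated with 10 μM compound for 30 min, and aliquots were heated for 3 min over 48°C-58°C. Pooled aliquots were extracted in PBS with 0.5% NP-40 at 4°C, and the supernatant after 21,000xg for 90 min was measured by TMTpro 16plex LC-MS/MS with channel sums equalised. Reported thermal stability, relative to control samples and from duplicates, is a log2 fold change.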

ZC3HC1 = ZC3HC1 (UniProt Q86WB0)
Outline: as §1

ZCCHC9 = ZCCHC9 (UniProt Q8N567)
Outline: as §1

ZDHHC17 = ZDHHC17 (UniProt Q8IUH5)
Outline: as §1

ZDHHC20 = ZDHHC20 (UniProt Q5W0Z9)
Outline: as §1

ZDHHC5 = ZDHHC5 (UniProt Q9C0B5)
Outline: as §1

ZDHHC8 isoform 3 = ZDHHC8 isoform 3 (UniProt Q9ULC8)
Outline: as §1

ZEB2 = ZEB2 (UniProt O60315)
Outline: as §1

ZER1 = ZER1 (UniProt Q7Z7L7)
Outline: as §1

ZFAND5 = ZFAND5 (UniProt O76080)
Outline: as §1

ZFAND6 = ZFAND6 (UniProt Q6FIF0)
Outline: as §1

ZFP91 = ZFP91 (UniProt Q96JP5)
Outline: as §1

ZFPL1 = ZFPL1 (UniProt O95159)
Outline: as §1

ZMAT2 = ZMAT2 (UniProt Q96NC0)
Outline: as §1

ZMYM1 = ZMYM1 (UniProt Q5SVZ6)
Outline: as §1

ZMYM3 = ZMYM3 (UniProt Q14202)
Outline: as §1

ZNF143 = ZNF143 (UniProt P52747)
Outline: as §1

ZDHHC7 isoform 2 = ZDHHC7 isoform 2 (UniProt Q9NXF8)
Outline: as §1

Measured: log2 fold change

Sequence of ZCCHC9 (Q8N567 whole entry, looked up): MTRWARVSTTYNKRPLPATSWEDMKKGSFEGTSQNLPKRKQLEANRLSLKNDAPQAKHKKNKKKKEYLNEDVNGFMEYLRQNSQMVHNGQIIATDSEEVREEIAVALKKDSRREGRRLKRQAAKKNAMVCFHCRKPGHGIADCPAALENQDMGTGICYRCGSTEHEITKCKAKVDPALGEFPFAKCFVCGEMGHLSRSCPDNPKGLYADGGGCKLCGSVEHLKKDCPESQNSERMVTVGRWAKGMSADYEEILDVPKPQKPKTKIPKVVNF
Sequence of ZMAT2 (Q96NC0 whole entry, looked up): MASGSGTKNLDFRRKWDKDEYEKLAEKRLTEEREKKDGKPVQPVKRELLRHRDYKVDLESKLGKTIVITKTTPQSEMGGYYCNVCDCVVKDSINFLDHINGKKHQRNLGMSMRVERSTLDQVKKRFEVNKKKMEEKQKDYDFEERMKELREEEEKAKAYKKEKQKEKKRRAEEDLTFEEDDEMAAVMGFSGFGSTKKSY
Sequence of ZMYM3 (Q14202 whole entry, looked up): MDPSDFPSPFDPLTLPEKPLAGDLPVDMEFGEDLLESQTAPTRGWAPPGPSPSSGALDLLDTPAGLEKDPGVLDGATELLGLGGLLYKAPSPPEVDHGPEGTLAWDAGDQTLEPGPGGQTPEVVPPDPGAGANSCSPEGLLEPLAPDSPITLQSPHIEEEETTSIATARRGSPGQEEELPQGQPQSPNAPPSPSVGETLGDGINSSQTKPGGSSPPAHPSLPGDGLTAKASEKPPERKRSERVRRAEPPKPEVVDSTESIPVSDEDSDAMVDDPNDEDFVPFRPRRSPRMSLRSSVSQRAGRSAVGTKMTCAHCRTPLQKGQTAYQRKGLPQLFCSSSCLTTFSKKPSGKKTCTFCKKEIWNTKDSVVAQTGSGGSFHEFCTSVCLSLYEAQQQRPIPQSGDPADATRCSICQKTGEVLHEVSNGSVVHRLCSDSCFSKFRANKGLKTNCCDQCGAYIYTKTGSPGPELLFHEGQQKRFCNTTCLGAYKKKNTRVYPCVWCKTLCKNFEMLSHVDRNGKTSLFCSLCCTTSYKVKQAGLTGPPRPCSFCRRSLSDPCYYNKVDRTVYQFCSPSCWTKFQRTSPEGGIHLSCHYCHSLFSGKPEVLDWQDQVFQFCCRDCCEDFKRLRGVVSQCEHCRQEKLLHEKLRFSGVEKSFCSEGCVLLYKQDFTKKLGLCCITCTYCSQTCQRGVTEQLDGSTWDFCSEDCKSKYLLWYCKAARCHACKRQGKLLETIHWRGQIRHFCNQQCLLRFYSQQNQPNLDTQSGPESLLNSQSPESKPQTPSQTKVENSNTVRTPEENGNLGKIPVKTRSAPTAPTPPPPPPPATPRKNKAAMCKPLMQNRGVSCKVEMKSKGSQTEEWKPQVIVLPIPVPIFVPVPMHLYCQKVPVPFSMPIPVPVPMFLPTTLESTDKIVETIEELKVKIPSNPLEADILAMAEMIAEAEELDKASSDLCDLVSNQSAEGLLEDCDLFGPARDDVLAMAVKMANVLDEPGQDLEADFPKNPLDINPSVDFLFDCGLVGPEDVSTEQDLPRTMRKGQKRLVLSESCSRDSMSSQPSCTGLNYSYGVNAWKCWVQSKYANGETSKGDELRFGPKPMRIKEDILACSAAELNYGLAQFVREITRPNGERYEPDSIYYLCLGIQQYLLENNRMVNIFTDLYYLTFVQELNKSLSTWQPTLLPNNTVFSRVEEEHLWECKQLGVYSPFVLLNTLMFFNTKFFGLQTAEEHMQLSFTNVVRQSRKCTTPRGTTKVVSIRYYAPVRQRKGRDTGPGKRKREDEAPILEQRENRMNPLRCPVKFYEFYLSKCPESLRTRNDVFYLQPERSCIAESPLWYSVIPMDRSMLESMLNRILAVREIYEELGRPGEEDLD
Sequence of ZMYM1 (Q5SVZ6 whole entry, looked up): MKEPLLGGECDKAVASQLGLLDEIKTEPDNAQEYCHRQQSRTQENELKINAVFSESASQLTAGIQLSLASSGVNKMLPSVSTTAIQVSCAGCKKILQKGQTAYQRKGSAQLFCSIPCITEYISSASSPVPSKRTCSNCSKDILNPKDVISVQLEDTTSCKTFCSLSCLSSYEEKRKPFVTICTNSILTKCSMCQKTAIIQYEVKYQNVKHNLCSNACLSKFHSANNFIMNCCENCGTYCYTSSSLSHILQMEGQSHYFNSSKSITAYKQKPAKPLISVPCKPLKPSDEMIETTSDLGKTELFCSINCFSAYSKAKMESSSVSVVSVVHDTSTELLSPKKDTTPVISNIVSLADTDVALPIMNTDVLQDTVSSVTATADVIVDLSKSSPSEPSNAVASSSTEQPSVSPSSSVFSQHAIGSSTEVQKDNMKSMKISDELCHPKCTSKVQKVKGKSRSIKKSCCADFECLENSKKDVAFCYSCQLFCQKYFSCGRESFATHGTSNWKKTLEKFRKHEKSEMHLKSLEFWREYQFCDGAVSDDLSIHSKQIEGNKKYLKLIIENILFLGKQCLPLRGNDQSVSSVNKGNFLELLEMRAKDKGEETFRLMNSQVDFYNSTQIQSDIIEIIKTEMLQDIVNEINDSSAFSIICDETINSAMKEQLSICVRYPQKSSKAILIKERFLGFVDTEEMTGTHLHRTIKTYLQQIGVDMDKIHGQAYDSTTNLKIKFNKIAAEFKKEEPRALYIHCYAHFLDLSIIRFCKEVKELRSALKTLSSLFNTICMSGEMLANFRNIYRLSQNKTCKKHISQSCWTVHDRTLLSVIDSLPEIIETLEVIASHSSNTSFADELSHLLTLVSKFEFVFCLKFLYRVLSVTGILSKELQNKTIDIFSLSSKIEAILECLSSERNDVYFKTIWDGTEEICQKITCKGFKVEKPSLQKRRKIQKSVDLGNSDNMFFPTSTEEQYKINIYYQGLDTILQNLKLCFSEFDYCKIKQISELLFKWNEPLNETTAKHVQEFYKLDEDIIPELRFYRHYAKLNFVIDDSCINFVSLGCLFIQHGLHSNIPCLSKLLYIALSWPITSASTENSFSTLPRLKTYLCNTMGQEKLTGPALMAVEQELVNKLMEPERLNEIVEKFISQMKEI
Sequence of ZC3H8 (Q8N5P1 whole entry, looked up): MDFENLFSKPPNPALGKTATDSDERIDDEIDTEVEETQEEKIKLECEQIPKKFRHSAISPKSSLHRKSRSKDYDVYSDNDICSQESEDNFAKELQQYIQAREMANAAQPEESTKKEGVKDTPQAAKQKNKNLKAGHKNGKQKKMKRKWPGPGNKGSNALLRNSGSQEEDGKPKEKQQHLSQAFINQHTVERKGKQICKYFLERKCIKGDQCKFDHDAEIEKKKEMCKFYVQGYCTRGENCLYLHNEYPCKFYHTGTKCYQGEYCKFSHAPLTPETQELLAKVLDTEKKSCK
Sequence of ZDHHC20 (Q5W0Z9 whole entry, looked up): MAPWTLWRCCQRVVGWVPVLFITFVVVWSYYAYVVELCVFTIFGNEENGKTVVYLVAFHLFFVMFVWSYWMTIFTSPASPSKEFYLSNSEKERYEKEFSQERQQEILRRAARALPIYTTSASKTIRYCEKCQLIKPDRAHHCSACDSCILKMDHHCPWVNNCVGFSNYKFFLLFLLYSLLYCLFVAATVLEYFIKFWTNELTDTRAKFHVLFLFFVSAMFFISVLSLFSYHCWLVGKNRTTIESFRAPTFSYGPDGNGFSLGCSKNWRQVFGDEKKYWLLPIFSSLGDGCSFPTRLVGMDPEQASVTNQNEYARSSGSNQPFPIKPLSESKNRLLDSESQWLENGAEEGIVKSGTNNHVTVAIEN
Sequence of ZDHHC7 isoform 2 (Q9NXF8 whole entry, looked up, canonical isoform): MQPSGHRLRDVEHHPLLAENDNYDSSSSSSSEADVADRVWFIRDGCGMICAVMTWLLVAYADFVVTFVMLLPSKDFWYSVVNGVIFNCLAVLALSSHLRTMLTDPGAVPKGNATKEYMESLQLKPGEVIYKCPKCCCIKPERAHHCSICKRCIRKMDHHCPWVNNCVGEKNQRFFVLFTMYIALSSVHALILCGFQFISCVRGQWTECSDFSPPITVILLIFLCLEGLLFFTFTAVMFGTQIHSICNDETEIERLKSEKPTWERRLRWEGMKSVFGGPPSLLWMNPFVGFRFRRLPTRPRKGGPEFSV
Sequence of ZFPL1 (O95159 whole entry, looked up): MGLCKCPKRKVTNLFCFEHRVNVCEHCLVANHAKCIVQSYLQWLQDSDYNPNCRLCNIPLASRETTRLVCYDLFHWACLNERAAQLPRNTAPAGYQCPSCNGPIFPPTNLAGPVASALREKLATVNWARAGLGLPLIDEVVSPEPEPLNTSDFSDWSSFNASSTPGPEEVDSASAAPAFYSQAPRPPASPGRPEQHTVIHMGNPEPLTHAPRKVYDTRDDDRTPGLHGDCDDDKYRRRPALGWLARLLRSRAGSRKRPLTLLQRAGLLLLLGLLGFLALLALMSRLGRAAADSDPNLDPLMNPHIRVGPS
Sequence of ZNF143 (P52747 whole entry, looked up): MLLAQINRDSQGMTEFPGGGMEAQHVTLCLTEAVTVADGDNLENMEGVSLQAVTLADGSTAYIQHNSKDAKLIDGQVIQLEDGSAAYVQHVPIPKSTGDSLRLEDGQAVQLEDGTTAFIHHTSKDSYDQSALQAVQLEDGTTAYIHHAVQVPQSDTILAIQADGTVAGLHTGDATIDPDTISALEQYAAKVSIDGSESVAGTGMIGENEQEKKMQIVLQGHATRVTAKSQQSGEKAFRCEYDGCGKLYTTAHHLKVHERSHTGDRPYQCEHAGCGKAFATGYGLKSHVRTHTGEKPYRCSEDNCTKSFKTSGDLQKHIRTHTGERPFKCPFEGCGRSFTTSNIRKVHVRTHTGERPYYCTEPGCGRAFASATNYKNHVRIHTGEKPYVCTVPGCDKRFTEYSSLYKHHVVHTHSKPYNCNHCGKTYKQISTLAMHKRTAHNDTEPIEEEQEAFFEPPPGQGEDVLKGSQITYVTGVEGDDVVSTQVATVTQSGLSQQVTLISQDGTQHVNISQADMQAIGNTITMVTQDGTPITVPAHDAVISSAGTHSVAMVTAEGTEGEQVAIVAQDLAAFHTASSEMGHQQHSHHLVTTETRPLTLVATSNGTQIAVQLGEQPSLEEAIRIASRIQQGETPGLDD

O=C1NC(=O)/C(=C\c2ccc3nccnc3c2)S1
inactive: ZC3H8 0.044 | ZC3HC1 0.021 | ZCCHC9 -0.015 | ZDHHC17 0.11 | ZDHHC20 0.095 | ZDHHC5 0.007 | ZDHHC8 isoform 3 -0.002 | ZEB2 -0.177 | ZER1 0.031 | ZFAND5 -0.017 | ZFAND6 0.007 | ZFP91 0.051 | ZFPL1 0.021 | ZMAT2 -0.015 | ZMYM1 0.005 | ZMYM3 0.079 | ZNF143 0.045

COc1cc(C(=O)O)ccc1NC(=O)[C@@H]1N[C@@H](CC(C)(C)C)[C@](C#N)(c2ccc(Cl)cc2F)[C@H]1c1cccc(Cl)c1F [idasanutlin]
inactive: ZC3H8 0.109 | ZC3HC1 -0.012 | ZCCHC9 0.139 | ZDHHC17 -0.048 | ZDHHC20 -0.014 | ZDHHC5 -0.111 | ZDHHC7 isoform 2 -0.013 | ZER1 -0.188 | ZFAND5 0.079 | ZFAND6 -0.096 | ZFP91 0.029 | ZFPL1 -0.026 | ZMAT2 0.061 | ZMYM1 0.085 | ZMYM3 0 | ZNF143 0.07

NC(=O)c1cnc(N[C@@H]2CCCC[C@@H]2N)nc1Nc1cccc(-n2nccn2)c1
inactive: ZC3H8 0.08 | ZC3HC1 -0.054 | ZCCHC9 0.049 | ZDHHC17 -0.003 | ZDHHC20 -0.001 | ZDHHC5 -0.01 | ZDHHC7 isoform 2 -0.064 | ZER1 -0.001 | ZFAND5 0.084 | ZFAND6 0.089 | ZFP91 -0.001 | ZFPL1 0.054 | ZMAT2 0.079 | ZMYM1 -0.123 | ZMYM3 0.11 | ZNF143 -0.106

CC(=O)c1cnc2ccc(-c3cc(Cl)c(O)c(Cl)c3)nc2c1N[C@H]1CC[C@H](CN(C)C)CC1
inactive: ZC3H8 0.006 | ZC3HC1 -0.165 | ZCCHC9 0.143 | ZDHHC17 -0.007 | ZDHHC20 0.026 | ZDHHC5 -0.049 | ZDHHC7 isoform 2 -0.017 | ZER1 0.009 | ZFAND5 -0.025 | ZFAND6 0.041 | ZFP91 0.018 | ZFPL1 0.023 | ZMAT2 -0.001 | ZMYM1 0.055 | ZMYM3 -0.004 | ZNF143 -0.044

CCN(CC)Cc1ccc2cc(COC(=O)Nc3ccc(C(=O)NO)cc3)ccc2c1 [givinostat]
inactive: ZC3H8 -0.106 | ZC3HC1 0.031 | ZCCHC9 0.038 | ZDHHC17 0.113 | ZDHHC20 -0.167 | ZDHHC5 -0.001 | ZDHHC7 isoform 2 0.011 | ZEB2 0.193 | ZER1 0.117 | ZFAND5 -0.016 | ZFAND6 0.017 | ZFP91 0.009 | ZFPL1 -0.09 | ZMAT2 -0.008 | ZMYM1 0.12 | ZMYM3 0.002 | ZNF143 -0.022

CNC(=O)c1ccccc1Nc1nc(Nc2ccc(N3CCOCC3)cc2OC)ncc1Cl
inactive: ZC3H8 0.019 | ZC3HC1 0.067 | ZCCHC9 0.058 | ZDHHC17 0.146 | ZDHHC20 0 | ZDHHC5 0.006 | ZDHHC7 isoform 2 -0.016 | ZEB2 -0.07 | ZER1 -0.164 | ZFAND5 -0.141 | ZFAND6 -0.015 | ZFP91 -0.016 | ZFPL1 0.061 | ZMAT2 -0.018 | ZMYM1 -0.082 | ZMYM3 0 | ZNF143 -0.084

COc1cc(Nc2ncc3c(n2)-c2ccc(Cl)cc2C(c2c(F)cccc2OC)=NC3)ccc1C(=O)O [alisertib]
inactive: ZC3H8 -0.082 | ZC3HC1 0.024 | ZCCHC9 -0.083 | ZDHHC17 -0.02 | ZDHHC20 -0.052 | ZDHHC5 -0.107 | ZEB2 0.103 | ZER1 -0.006 | ZFAND5 -0.057 | ZFAND6 -0.079 | ZFP91 -0.013 | ZFPL1 0.014 | ZMAT2 -0.045 | ZMYM1 -0.021 | ZMYM3 0.057 | ZNF143 -0.05

C[C@H](Nc1ncnc2nc[nH]c12)c1cc2cccc(Cl)c2c(=O)n1-c1ccccc1 [duvelisib]
inactive: ZC3H8 -0.126 | ZC3HC1 -0.002 | ZDHHC17 0.036 | ZDHHC20 0.04 | ZDHHC5 -0.044 | ZDHHC7 isoform 2 0.082 | ZDHHC8 isoform 3 -0.038 | ZEB2 0.05 | ZER1 -0.154 | ZFAND5 -0.063 | ZFAND6 0.032 | ZFP91 -0.038 | ZFPL1 0.046 | ZMAT2 0.014 | ZMYM1 -0.096 | ZMYM3 0.021 | ZNF143 -0.146

CO[C@H]1C[C@@H]2CC[C@@H](C)[C@@](O)(O2)C(=O)C(=O)N2CCCC[C@H]2C(=O)O[C@H]([C@H](C)C[C@@H]2CC[C@H](n3cnnn3)[C@H](OC)C2)CC(=O)[C@H](C)/C=C(\C)[C@@H](O)[C@@H](OC)C(=O)[C@H](C)C[C@H](C)/C=C/C=C/C=C/1C [zotarolimus]
inactive: ZC3H8 0.029 | ZC3HC1 0.052 | ZCCHC9 -0.044 | ZDHHC17 0.039 | ZDHHC20 -0.15 | ZDHHC5 -0.085 | ZDHHC7 isoform 2 -0.245 | ZER1 -0.035 | ZFAND5 -0.012 | ZFAND6 -0.045 | ZFP91 -0.028 | ZFPL1 0.006 | ZMAT2 -0.034 | ZMYM1 -0.05 | ZMYM3 0.093 | ZNF143 0.067

Cn1cc(-c2ccc3c(c2)CCN3C(=O)Cc2cccc(C(F)(F)F)c2)c2c(N)ncnc21
inactive: ZC3H8 -0.084 | ZC3HC1 0.014 | ZCCHC9 -0.074 | ZDHHC17 0.018 | ZDHHC20 -0.036 | ZDHHC5 -0.02 | ZDHHC7 isoform 2 -0.088 | ZER1 -0.021 | ZFAND5 -0.02 | ZFAND6 0.067 | ZFP91 -0.161 | ZFPL1 0.049 | ZMAT2 -0.023 | ZMYM1 0.07 | ZMYM3 0.053 | ZNF143 -0.129

O=C1NC(=NCc2cccs2)S/C1=C\c1ccc2ncccc2c1
inactive: ZC3H8 -0.062 | ZC3HC1 0.077 | ZCCHC9 -0.035 | ZDHHC17 0.064 | ZDHHC20 -0.125 | ZDHHC5 0.091 | ZDHHC7 isoform 2 0.161 | ZER1 -0.016 | ZFAND5 -0.015 | ZFAND6 0.077 | ZFP91 -0.007 | ZFPL1 0.01 | ZMAT2 -0.063 | ZMYM1 0.113 | ZMYM3 0 | ZNF143 -0.028

CN1CCN(CCOc2cc(OC3CCOCC3)c3c(Nc4c(Cl)ccc5c4OCO5)ncnc3c2)CC1 [saracatinib]
inactive: ZC3H8 0.088 | ZC3HC1 0.024 | ZDHHC17 -0.009 | ZDHHC20 -0.045 | ZDHHC5 0.034 | ZDHHC7 isoform 2 0.034 | ZDHHC8 isoform 3 0.188 | ZEB2 0.008 | ZER1 0.013 | ZFAND5 0.08 | ZFAND6 -0.035 | ZFP91 0.036 | ZFPL1 0.016 | ZMAT2 0.026 | ZMYM1 -0.024 | ZMYM3 0.098 | ZNF143 0.094
